Source: PubChem BioAssay (NCI)
This is part of a sample that, as a whole, favours compounds with a hit. Of some 83,000 tested, about 20% had one in any assay.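 Negative percent growth values reflect cell death: -40 means 40% of the cells present at the start died, and -100 means all died.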 Values without a mark were called inactive. Active and inactive are the calls of the source. The calls were made as follows: active = growth percent below 10; inactive = the rest.

Legend:
Assay in all cases: NCI-60 one-dose screen, 48 h (100 = growth as untreated, 0 = no growth, -100 = all killed)
Conditions in all cases: 10 µM unless noted
SR leukemia = tested on: SR leukemia
RPMI-8226 leukemia = tested on: RPMI-8226 leukemia
OVCAR-8 ovarian = tested on: OVCAR-8 ovarian
OVCAR-5 ovarian = tested on: OVCAR-5 ovarian
OVCAR-4 ovarian = tested on: OVCAR-4 ovarian
SK-OV-3 ovarian = tested on: SK-OV-3 ovarian
IGROV1 ovarian = tested on: IGROV1 ovarian
OVCAR-3 ovarian = tested on: OVCAR-3 ovarian
HS 578T breast = tested on: HS 578T breast
NCI/ADR-RES ovarian = tested on: NCI/ADR-RES ovarian
T-47D breast = tested on: T-47D breast
BT-549 breast = tested on: BT-549 breast
MDA-MB-435 melanoma = tested on: MDA-MB-435 melanoma
SW-620 colon = tested on: SW-620 colon
MCF7 breast = tested on: MCF7 breast
HCT-116 colon = tested on: HCT-116 colon
HCC-2998 colon = tested on: HCC-2998 colon
KM12 colon = tested on: KM12 colon

Row | SMILES | growth (SR leukemia) | growth (RPMI-8226 leukemia) | growth (OVCAR-8 ovarian) | growth (OVCAR-5 ovarian) | growth (OVCAR-4 ovarian) | growth (SK-OV-3 ovarian) | growth (IGROV1 ovarian) | growth (OVCAR-3 ovarian) | growth (HS 578T breast) | growth (NCI/ADR-RES ovarian) | growth (T-47D breast) | growth (BT-549 breast) | growth (MDA-MB-435 melanoma) | growth (SW-620 colon) | growth (MCF7 breast) | growth (HCT-116 colon) | growth (HCC-2998 colon) | growth (KM12 colon)
1 | CCCCn1c(-c2cccc(OC)c2)nc2cc(OC)c(OC)cc2c1=O | 75.1% | 58.9% | 118% | 101% | 108% | 119% | 89.2% | 113% | 104% | 94.2% | 91.6% | 283% | 115% | 102% | 97.9% | 89.3% | 103% | 108%
2 | O=C1CCC(c2c(O)cc(O)c3c(=O)c(O)c(-c4ccc(O)c(O)c4)oc23)N1 (stereo not drawn) | 96.2% | 99.5% | 105% | 104% | 108% | 85.1% | 107% | 101% | 100% | 96.8% | 83.6% | 112% | 110% | 108% | 95.2% | 99.8% | 89.4% | 101%
3 | O=C(CSc1nnc(-c2ccccc2)o1)Nc1ccc(C(=O)/C=C/c2ccccc2)cc1 | 28.8% | 2.35% (active) | 60.1% | 102% | 30.9% | 108% | 38% | 41.8% | 88.5% | 53.6% | 79.4% | 74.5% | 55.5% | 39.4% | 7.77% (active) | -2.15% (active) | 46.5% | 30.2%
4 | COc1ccc(Cn2cc3c(c2-c2cc(OC)c(OC)c(OC)c2)CCc2c(CO)noc2-3)cc1 | 22.2% | 21.7% | 22.4% | 56.6% | 68.9% | 39.9% | 40.8% | 5.3% (active) | 9.56% (active) | 8.59% (active) | 64.3% | 0.154% (active) | -27.1% (active) | 21.4% | 19.6% | 7.89% (active) | 26.5% | 16.5%
5 | C=C1C(=O)O[C@H]2[C@H]1CC/C(C(=O)Nc1ccc(OC)c(C(N)=O)c1O)=C\CC[C@@]1(C)O[C@@H]21 | 22.3% | 70.8% | 68.2% | 75.1% | 67.2% | 80.7% | 55.5% | 25.4% | 77.4% | 92.5% | 16.9% | 30.4% | 60.6% | 23.8% | 31.1% | 23.8% | 102% | 85%
6 | COc1ccc(-c2nn(-c3cccc(Cl)c3)cc2-c2cc(-c3ccc(Br)cc3)[nH]c(=O)c2C#N)cc1 | 35.6% | 75% | 77.9% | 105% | -34% (active) | 89.1% | 92.9% | 68% | 33% | 65% | 70.8% | 66.3% | 94.4% | 73.5% | 65% | 79.7% | 98.4% | 91.8%
7 | NC(CCCC(N)C(=O)c1ccccc1)C(=O)O (stereo not drawn) | 124% | 115% | 86.2% | 103% | 97.3% | 93% | 101% | 110% | 108% | 103% | 89.9% | 104% | 105% | 110% | 91.2% | 99.2% | 103% | 101%
8 | CC(=O)CC/C=C(\C)[C@H](O)[C@H](C)C(=O)O[C@H]1C[C@H](C)C=C2C=C[C@@]3(C)O[C@@H](O)CC(=O)[C@]3(C)[C@H]21 | 0.335% (active) | -18.5% (active) | -14.7% (active) | -10% (active) | -21.9% (active) | -25.5% (active) | -17.7% (active) | -46.4% (active) | -10.1% (active) | 0.0427% (active) | -26.6% (active) | -57% (active) | -88.3% (active) | 1.02% (active) | -4.71% (active) | -20.3% (active) | -81.9% (active) | -10% (active)
9 | COc1ccc(-c2ccc(NC(=O)Nc3ccc(Cl)c(C(F)(F)F)c3)c(C)n2)cc1 | 35.7% | 9.87% (active) | 57.4% | 89.1% | 45.1% | 68.1% | 52.9% | 27.6% | 77% | 49.8% | 21.5% | 66.2% | 71.9% | 67% | 36.7% | 23.7% | 69.2% | 37.4%
10 | Cc1ccc(NC(=O)CN2CCOCC2)cc1Cl | 82.3% | 93.3% | 92% | 99.9% | 94.7% | 90.1% | 107% | 104% | 98.7% | 103% | 88.7% | 77% | 100% | 98.5% | 91.8% | 80.5% | 96.8% | 103%
11 | COc1ccc(CCNC=O)cc1OC | 117% | 108% | 107% | 99.7% | 100% | 114% | 94% | 110% | 105% | 97.4% | 99.7% | 96.1% | 103% | 93.4% | 94.1% | 100% | 104% | 102%
12 | CC(=O)Oc1ccc(C(OC(C)=O)OC(C)=O)cc1 | 88.8% | 107% | 114% | 108% | 117% | 97.6% | 109% | 103% | 105% | 103% | 72.1% | 94.2% | 104% | 112% | 98.5% | 92.8% | 97.2% | 98.6%
13 | O=C(CSc1nnc(-c2ccc(Cl)cc2)o1)Nc1ccc(C(=O)/C=C/c2ccccc2)cc1 | 60.4% | 68.7% | 97.3% | 106% | 101% | 117% | 95.7% | 108% | 101% | 88.1% | 107% | 99.8% | 91.4% | 101% | 53.1% | 65.7% | 106% | 100%
14 | Cc1nccc2c3ccc(OCc4cn(-c5ccc(Br)cc5)nn4)cc3n(CCCc3ccccc3)c12 | -29.8% (active) | 8.43% (active) | 2.18% (active) | 49.6% | 63.2% | 90% | 60.4% | 104% | -6.57% (active) | -36.1% (active) | 104% | 53.5% | 18.7% | 2.21% (active) | 12.5% | 30.6% | 35.6% | 8.07% (active)
15 | NCC(=O)NS(=O)(=O)OC[C@H]1O[C@@H](n2cnc3c(N)ncnc32)[C@H](O)[C@@H]1O | 9.93% (active) | 18% | -11.9% (active) | 0.292% (active) | -22.1% (active) | 6.28% (active) | 11.7% | 10% | 16.1% | 2.07% (active) | 7.66% (active) | 21.1% | -49.8% (active) | 3.71% (active) | 8.27% (active) | 6.57% (active) | 41.4% | 0.735% (active)
16 | C#C[C@H](O)/C=C/CCCCCCC#C[C@H](O)CC[C@@H](O)C#CCCCCCC/C=C/[C@@H](O)C#C | -22.8% (active) | 21.3% | 89.1% | 111% | 101% | 105% | -37.6% (active) | 96% | 95.9% | 54.5% | 76% | 93.9% | 92.5% | 71.9% | 68.5% | 57.3% | 95.2% | 93.2%
